# Bioassay records (PubChem BioAssay)
# POLH inh: inhibitors of human DNA polymerase eta | Potency, µM (highest dose often 114 µM), most hits filed as inhibitors | AID 588591 | actives 1.2% (n = 390,000) | recombinant Pol eta, fluorescent DNA replication assay
#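 Fluorescent replication assay: 50 nM final substrate added after a 15 min room-temperature compound preincubation with 10 nM enzyme. Signal taken at 0 min and again at 10 min.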
# Pol iota inh: DNA polymerase iota (human) inhibition. Q9UNA4. Pol iota fluorescent replication assay, 10 min. Potency, µM (series often up to 115 µM), most hits filed as inhibitors. actives 1% (n = 390,000). AID 588590
# Target sequence (Q9UNA4 whole entry, looked up): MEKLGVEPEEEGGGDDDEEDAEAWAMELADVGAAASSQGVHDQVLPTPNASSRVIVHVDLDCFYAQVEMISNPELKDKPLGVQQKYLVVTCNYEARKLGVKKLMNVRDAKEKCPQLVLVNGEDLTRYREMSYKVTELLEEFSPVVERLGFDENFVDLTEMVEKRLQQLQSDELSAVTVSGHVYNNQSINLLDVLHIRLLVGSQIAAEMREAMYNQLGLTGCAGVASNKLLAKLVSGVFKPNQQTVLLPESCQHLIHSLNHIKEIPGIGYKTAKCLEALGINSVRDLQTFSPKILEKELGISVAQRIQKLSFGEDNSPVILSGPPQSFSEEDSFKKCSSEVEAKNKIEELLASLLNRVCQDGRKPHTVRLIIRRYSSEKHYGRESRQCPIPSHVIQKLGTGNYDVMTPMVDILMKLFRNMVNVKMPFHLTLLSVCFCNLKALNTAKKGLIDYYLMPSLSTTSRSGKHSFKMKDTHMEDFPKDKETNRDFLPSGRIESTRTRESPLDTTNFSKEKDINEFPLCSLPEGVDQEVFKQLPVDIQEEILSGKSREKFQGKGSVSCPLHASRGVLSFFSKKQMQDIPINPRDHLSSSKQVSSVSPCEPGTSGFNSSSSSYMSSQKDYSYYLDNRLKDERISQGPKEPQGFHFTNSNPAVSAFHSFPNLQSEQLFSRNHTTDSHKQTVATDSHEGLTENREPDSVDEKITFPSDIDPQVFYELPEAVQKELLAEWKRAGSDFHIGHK
#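 Fluorescent replication assay read twice, at 0 min and 10 min after adding 50 nM (final) substrate. Enzyme (10 nM) and compounds were first incubated 15 min at room temperature; enzyme-free buffer wells were negative controls.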
# POLK inh: inhibitors of human DNA polymerase kappa. purified Pol kappa, fluorescent DNA synthesis assay, 10 min. actives 0.53% (n = 400,000). Potency, µM (highest dose often 107 µM), hits mostly inhibitors
#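 Kinetic fluorescence readout at 0 and 10 min followed reaction start with substrate at 50 nM final. Beforehand, enzyme (10 nM Pol kappa) stood 15 min with compound at room temperature; buffer-only wells were negative controls.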
# Pol beta inh: DNA polymerase beta (human) inhibition. Potency, µM (top dose mostly 114 µM), most hits filed as inhibitors. Pol beta primer extension/strand displacement, fluorescence kinetic. actives 1.3% (n = 340,000). AID 485314. P06746
#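 Curves were derived by four-parameter Hill fits of normalized qHTS data. The kinetic fluorescent primer-extension read was taken at 0 and 10 min after 50 nM substrate, following a 15 min room-temperature preincubation of 10 nM enzyme with compounds.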
# L3MBTL1 block: L3MBTL1 (human) inhibition; Q9Y468; AlphaScreen L3MBTL1–H3K9me1 peptide binding; Potency, µM (highest dose often 57.1 µM), most hits filed as inhibitors; actives 0.66% (n = 230,000); also: nearly all actives have a fitted effect of over 60% in size
#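 AlphaScreen assay: L3MBTL1 (50 nM final) was preincubated 30 min at room temperature with biotinylated H3(1-15)K9me1 peptide (75 nM final), then 30 min with library compounds; streptavidin donor and nickel chelate acceptor beads (10 ug/mL final) added, 30 min dark.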
# Numbers stand for hits; 0 = inactive; ? = inconclusive; - = not tested or not shown; [ ] = another dose, or the depositor's remark. Shown are actives, neighbours in structure and some others; about 2.4% of the full set was active somewhere. Calls follow the shape of the dose curve; as a rule, active = well fitted curve in the direction sought with a large enough effect; inconclusive = small, poorly fitted or top-dose-only effect, or another doubt; inactive = no such curve, though single readings can be large; an effect the other way counts as inactive or inconclusive.
SMILES,POLH inh,Pol iota inh,POLK inh,Pol beta inh,L3MBTL1 block
O=C1c2ccccc2C(=O)N1c1nc(-c2ccc(Cl)cc2)cs1,-,0,0,-,-
CN(C)c1ccc(C=O)c(Cl)c1,-,0,0,-,-
COc1ccccc1/C=C/C1=NC(=C\C=C/c2ccccc2)/C(=O)O1,?,?,0,20µM,0
COc1ccccc1C1CC(=O)Oc2cc3c(cc21)OCO3 (configuration not stated),-,-,14µM,-,-
O=C1C(Nc2ccc(O)cc2)=C/C(=N/S(=O)(=O)c2cccs2)c2ccccc21,?,6.31µM,0,0,12.6µM
Cc1cc(=O)n(CCCc2ccccc2)[nH]1,0,10µM,0,-,?
NC(N)=NCC1COc2ccccc2O1 (configuration not stated),-,-,0[19.4 µM],-,-
C=CCSc1nnc(NC(=O)CSc2nc(CCC)cc(=O)[nH]2)s1,0,0,0,0,0
S=c1nc(C2COc3ccccc3O2)[nH][nH]1 (configuration not stated),0,0,0,?,0
N#Cc1ccccc1S(=O)(=O)N1CCN(C(=O)C2COc3ccccc3O2)CC1 (configuration not stated),?,79µM,0,-,?
Cc1ccc(N2C(=O)[C@@H]3[C@H](C2=O)C2c4ccccc4C=CN2[C@@H]3C(=O)c2ccco2)c(C)c1 (some centres not stated),28.2µM,?,0,0,0
O=C(NCCNCc1ccccc1)c1ccco1,50µM,20µM,?,-,-
COCCn1c(=O)c(-c2ccc(OC)cc2)nc2cnc(N3CCOCC3)nc21,-,-,0,-,-
O=C1CCCC(=NNC(=O)c2cc3ccccc3cc2O)C1,0,79.4µM,0,-,0
Cc1cccc(-c2cc(NC(=O)COc3ccccc3F)n(-c3ccccc3)n2)c1,0,0,0,0,-
CN1C/C(=C/c2ccccc2[N+](=O)[O-])C(=O)/C(=C\c2ccccc2[N+](=O)[O-])C1,?,89µM,?,-,-
Cc1ccc(-c2cc(NC(=O)C(C)Oc3ccc(C)c(C)c3)on2)cc1 (configuration not stated),0,0,0,0,-
Cc1cc2oc(C(=O)Nc3ccc(S(N)(=O)=O)cc3)cc(=O)c2cc1C,0,0,0,0,-
COc1cc2c(cc1OC)CN(Cc1cc(=O)n3cc(C)ccc3n1)CC2,0,0,0,0,0
CC(OC(=O)C1CC1)C(=O)Nc1cc(Cl)cc(Cl)c1 (configuration not stated),0,0,0,-,0
CCOC(=O)c1nn(-c2ccc(OCC)cc2)c(C)c1C(C)=O,89µM,0,0,0,0
COc1ccc(-c2cc(C(F)(F)F)nc(SCCC(=O)Nc3ccc(F)cc3F)n2)cc1,0,0,0,0,-
Cc1ccc2nc(NC(=O)COC(=O)CSc3nc(C)cc(C)n3)sc2c1,0,0,0,25µM,0
CCOc1ccc(S(=O)(=O)N(CC(=O)N/N=C/c2ccc(-c3ccc([N+](=O)[O-])cc3)o2)c2ccccc2)cc1,3.2µM,?,?,7.1µM,?
O=C(Nc1ccccc1F)c1coc(=O)c(Br)c1,79µM,28µM,32µM,13µM,-
SMILES,POLH inh,Pol iota inh,POLK inh,Pol beta inh,L3MBTL1 block
N#Cc1c(-c2ccccc2)cc(-c2ccccc2)nc1SCC(=O)Nc1ccc(Cl)cc1,0,0,0,0,-
C[C@@H]1CCCCO[C@H](CN(C)Cc2ccc(C(=O)O)cc2)[C@@H](C)CN([C@H](C)CO)C(=O)c2cc(NC(=O)CCC(F)(F)F)ccc2O1,0,-,-,-,-
Cc1cccc(C(=O)NNC(=O)c2cc3cc4ccccc4nc3s2)c1,?,0,0,0,0
CCC(=O)Nc1ccc(C(=O)CSc2nnc(-c3ccccc3F)n2C2CC2)cc1,?,?,0,28µM,0
Cc1ccc(C(=O)Nc2cccc(C(F)(F)F)c2)cc1NC(=O)c1nccn1C,0,?,0,39.8µM,-
CCC(C)C(N)C1=NC(C(=O)N[C@@H](CC(C)C)C(=O)N[C@H](CCC(=O)[O-])C(=O)N[C@H](C(=O)N[C@H]2CCCCNC(=O)[C@H](CC(N)=O)NC(=O)[C@@H](CC(=O)[O-])NC(=O)[C@H](Cc3cnc[nH]3)NC(=O)[C@@H](Cc3ccccc3)NC(=O)[C@H]([C@@H](C)CC)NC(=O)[C@@H](CCCN)NC2=O)[C@@H](C)CC)CS1.[Zn+2] (some centres not stated),?,0.89µM,?,-,-
CC(=O)Nc1ccc(S(=O)(=O)Nc2cc(-c3ccccc3)nn2C)cc1,0,0,0,0,0
CC(=O)c1ccc(NC2=C(N3CCOCC3)C(=O)c3ccccc3C2=O)cc1,0,?,0,0,?
CCS(=O)(=O)CCSc1nc(C)cc(C)n1,0,?,0,0,0
CC1Cc2cc(/C(O)=C3/C(=O)C(=O)N(CC4CCCO4)C3c3ccco3)ccc2O1 (configuration not stated),14µM,?,0,22µM,-
O=C(O)CC(NC(=O)c1ccco1)c1ccco1 (configuration not stated),?,0,0,79µM,-
O=C1SC(SCc2ccccc2)=N/C1=C\c1ccco1,79µM,11µM,32µM,35µM,-
CC[N+](CC)(CC)c1ccc(/C=C/c2ccc3ccccc3n2)cc1,-,0,45µM,-,-
CCOc1ccc2nc3cc(NCc4ccc(OC)cc4)ccc3c(N)c2c1,79µM,0,0,28µM,-
O=C1/C(=C/c2cccs2)Cc2ccccc21,0,0,0,0,0
CCCc1cc2c(-c3ccccc3)cc(=O)oc2cc1OCc1ccc(C(=O)O)o1,79.4µM,0,0,?,0
CCC(C)[C@H](NC(=O)C1CC(=O)N(c2ccc3c(c2)OCO3)C1)C(=O)NC1CCCCC1 (some centres not stated),0,0,0,0,-
O=C(/C=C/c1ccccc1)c1cc(Br)ccc(=O)c1O,?,3.2µM,40µM,?,-
C=CN1CCCC1=O,-,-,0,-,-
CN1C(=O)NC(c2ccccc2)C2=C1CN(c1ccc3ccccc3c1)C2=O (configuration not stated),11.2µM,0,0,0,0
Cc1cc(C)cc(N2C(=O)N(Cc3cc(=O)n4ccccc4n3)c3ccccc3S2(=O)=O)c1,0,0,0,0,-
O=C(CCc1nc2sc3c(c2c(=O)[nH]1)CCCC3)NCCc1ccc(Cl)cc1,0,-,-,-,-
CC1=NN(c2ccccc2)C(=O)/C1=C\c1ccc(Oc2ccc([N+](=O)[O-])cc2[N+](=O)[O-])cc1,50µM,1.8µM,0,0,?
O=C(Cn1c(=O)n(-c2ccccc2)c(=O)c2sc3ccccc3c21)NC1CCCC1,0,0,0,0,-
COc1ccc(NC(=O)CSc2nnc(-c3ccco3)c(-c3ccco3)n2)cc1OC,50.1µM,?,?,0,-
SMILES,POLH inh,Pol iota inh,POLK inh,Pol beta inh,L3MBTL1 block
CC1(OC(=O)C2CCCC2)C(=O)C=C2C=C(c3ccsc3)N(C3CCCC3)C=C2C1=O (configuration not stated),0,?,0,0,-
CCOc1ccc(N=C2NC(=O)S/C2=C\c2ccc(N(C)C)cc2)cc1,79µM,?,0,0,0
COc1ccc(S(=O)(=O)N2CCc3ccccc32)cc1C(=O)Nc1ccc(C(N)=O)cc1,0,89µM,0,-,0
O=C(COC(=O)c1ccc([N+](=O)[O-])o1)NCCCc1ccccc1,89.1µM,?,0,-,0
Cc1cc(C)cc(NC(=O)CCn2cnc3ccccc3c2=O)c1,0,0,0,?,-
O/N=C1/CCc2cccc3cccc1c23,0,0,0,0,-
COc1ccc(OC)c(Nc2cc3ccccc3c(=O)[nH]2)c1,?,31.6µM,0,-,-
